# From PubChem
# Only some compounds are listed: those with a hit (about 9.6% of all), similar ones and a draw of the others.
# Cav3 T inh: blocks human Cav3.2 T-type calcium channel. O95180. Cav3.2-expressing cells, Fluo-4 calcium fluorescence FDSS; stronger effect = lower value. B-score at 10 µM. hit rate 4% among 100,000. AID 449739;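 active means single-dose well whose peak fluorescence ratio is a statistical outlier from its plate by either plate-standardised score or position-corrected B-score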
# hDAT+cocaine: modulates human dopamine transporter uptake under cocaine | B-score at 10 µM | LLC-PK1 hDAT cells, [14C]-dopamine uptake with cocaine IC80; actives deviate in either direction | hit rate 1.3% among 110,000 | Q01959;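 active means Z score or B-score, a plate-position-corrected score, falls beyond the plate's 99.7% confidence bounds, in either direction; inactive means both scores lie inside the 99.7% bounds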;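 further: scored against the spread of the other compound wells on the same plate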
# PostGolgi yeast: growth inhibition of a yeast mutant, post-Golgi transport screen; post-Golgi transport phenotypic cell assay; inhibition, % at 10 µM; hit rate 0.9% among 98,000; AID 739;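 further: yeast cells grown in 1536-well plates; yeast grown about 18 h at 30C before absorbance read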
# PostGolgi ctrl: inhibits growth of the yeast control strain; inhibition, % at 10 µM; efflux-deficient yeast background strain, growth absorbance A615, 16 h; hit rate 5% among 98,000
# PLAP activator: activators of human placental alkaline phosphatase | hit rate 1.2% among 96,000 | activation fold at 20 µM | purified PLAP enzyme, luminescent substrate read-out; stronger effect = higher value | P05187; in the data active means activation fold above about 2
# Target sequence (P05187 whole entry, looked up): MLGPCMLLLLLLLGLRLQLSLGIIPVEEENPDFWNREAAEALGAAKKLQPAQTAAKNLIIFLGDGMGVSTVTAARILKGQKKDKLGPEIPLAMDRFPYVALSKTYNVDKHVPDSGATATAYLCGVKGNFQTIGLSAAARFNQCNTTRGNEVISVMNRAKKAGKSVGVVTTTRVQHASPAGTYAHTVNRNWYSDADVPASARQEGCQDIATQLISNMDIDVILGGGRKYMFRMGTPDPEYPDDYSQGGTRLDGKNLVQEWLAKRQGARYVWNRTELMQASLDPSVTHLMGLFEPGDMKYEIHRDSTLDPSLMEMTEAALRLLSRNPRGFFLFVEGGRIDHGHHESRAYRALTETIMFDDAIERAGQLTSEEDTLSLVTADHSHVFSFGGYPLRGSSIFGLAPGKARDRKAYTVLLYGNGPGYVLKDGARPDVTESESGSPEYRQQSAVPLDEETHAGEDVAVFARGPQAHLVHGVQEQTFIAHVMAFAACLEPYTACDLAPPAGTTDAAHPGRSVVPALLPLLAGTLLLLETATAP
# An asterisk follows results filed as active; · = not tested or not shown. Unless noted, no stated cut-off is given here; in the data, active means inhibition above about 30%; inactive means the rest.
SMILES,Cav3 T inh,hDAT+cocaine,PostGolgi yeast,PostGolgi ctrl,PLAP activator
Cc1cc(NS(=O)(=O)c2ccc(NC(=S)NC(=O)c3ccc(Cl)cc3Cl)cc2)no1,0.65,-0.75,-2,5,1.1
CCOC(=O)c1c(C)oc(/N=C/c2ccccc2O)c1C#N,0.45,0.16,3,9,0.9
CCN1C(=O)S/C(=C\c2ccc(N3CCOCC3)cc2C)C1=O,-1.3,0.63,8,35*,1
CC(=O)c1c(N2CCC(C(N)=O)CC2)nc(=S)n(-c2ccccc2)c1C,-0.93,-0.097,-3,5,1.2
Cc1ccc(CNC(=O)C(Cc2ccccc2)NS(=O)(=O)c2ccc3c(c2)CCC(=O)N3)cc1 (stereo not given),-1.3,0.14,1,2,0.7
N#C/C(=C(\O)Cc1ccccc1)c1nc2ccccc2[nH]1,-0.015,0.071,-8,6,0.9
Cc1cc2cc3c(cc2nc1SCC(=O)OC(C)C)OCCO3,-0.65,-1.6,-13,0,0.9
O=C1c2ccccc2NC(c2c(Cl)cccc2Cl)N1Cc1ccccc1 (stereo not given),-11*,0.98,65*,42*,1.2
COc1ccc(S(=O)(=O)Nc2ccccc2OC)cc1C,-0.048,-1.3,-1,9,1.1
c1cc(-c2cc3cc(N4CCOCC4)ccc3o2)cs1,0.11,1.1,·,·,·
CC(C)P(=O)(Cc1cccc(C#N)c1)C(C)C,0.38,0.025,16,6,1
COc1ccc(-n2c(C)c3c(OC)cccc(=O)c3c2C)cc1,·,·,-3,34*,0.9
CCCC(=O)Nc1cc(C)c(NC(=O)Cc2ccccc2)cn1,0.57,-1.7,23,-2,1
Cc1c(N2C(=O)/C(=C/c3cccc4ccccc34)SC2=S)c(=O)n(-c2ccccc2)n1C,-0.51,-0.76,·,·,·
CCn1c(C(=O)Nc2ccsc2C(=O)OC)cc2sc(Cl)cc21,-0.42,0.95,4,-3,1
Cc1cccc(N(C)C(=O)c2cc3cc4ccc(C)cc4nc3o2)c1,-5.1*,-0.78,1,11,1.3
CCOC(=O)Nc1c(O)ccc2oc(C)c(-c3ccccc3)c12,·,0.061,12,18,1
COc1c(OC)c(O)c2c(=O)cc(-c3c(O)cccc3O)oc2c1OC,-0.81,2.1,·,·,·
Cc1ccc(S(=O)(=O)N[C@H](C(=O)OCn2nnc3ccccc3c2=O)C(C)C)cc1,-3.8*,-0.048,3,35*,0.9
C[C@@H](C(=O)Nc1ccc2ccccc2c1)[C@@H]1C[C@@]1(C)[C@@H](NC(=O)c1ccccc1)c1ccccc1,-3.9*,1.2,·,·,·
CN(C(=O)/C(N=Nc1cccc(C(F)(F)F)c1)=C(\O)C(F)(F)F)c1ccccc1,·,-0.9,4,38*,1.2
CCOc1ccc2nc(SCC(=O)N3CCN(C(=O)c4ccco4)CC3)sc2c1,·,-1.7*,3,17,1.7
CC1=NN(C(N)=S)C(=O)C1N=Nc1ccc(C)cc1C (stereo not given),·,·,6,27,1
COc1cccc(C(=O)Nc2ccc(N3CCN(Cc4ccccc4)CC3)cc2)c1,-0.25,0.29,4,-2,0.9
CCS(=O)(=O)N1CCC(C(=O)N2CCc3ccccc3C2)CC1,·,·,-5,-13,0.9
SMILES,Cav3 T inh,hDAT+cocaine,PostGolgi yeast,PostGolgi ctrl,PLAP activator
CCOC(=O)c1sc(NC(=O)C(CC)OC(=O)C(CC(C)C)NC(=O)c2ccccc2)nc1C (stereo not given),-4*,0.014,0,-3,1.1
Cc1snc(S(=O)(=O)/C(C#N)=N/Nc2ccc(C(F)(F)F)cc2)c1C#N,-6.4*,-1.2,-6,-2,1.4
CCc1ccc(NC(=O)CSc2nnc(Cc3cccn3C)n2-c2ccc(OC)cc2)cc1,-5.4*,2.2,-2,2,1.4
COc1ccc(Cl)c(N2CCN(CCCNC(=O)Nc3ccc(C)cc3)CC2)c1,·,·,-5,9,1.5
CC1(c2nnc(-c3ccc(Cl)cc3)o2)CC(c2cccnc2)=NO1 (stereo not given),0.39,-0.82,·,·,·
CNC(=S)N1N=C(c2ccc(Br)cc2)CC1c1ccc(Br)cc1 (stereo not given),-6.7*,0.44,-11,33*,0.9
Cc1cc(C)c2c(c1)SC1=NC(c3ccccc3)(C(F)(F)F)NC(=O)N12 (stereo not given),0.6,-0.88,10,43*,1.1
COc1ccc(CNS(=O)(=O)c2cccc(S(=O)(=O)N3CCOCC3)c2)cc1,-4.4*,-0.79,15,4,1.1
NC1=NC(=O)/C(=C\c2cccs2)S1,0.93,0.47,-5,0,1
CC(=O)Oc1cccc(N2C(=O)C3C4C=CC(C4=C(C)C)C3C2=O)c1 (stereo not given),1.6,-9*,6,6,1.2
O=C(OCc1nnc(-c2ccc(Cl)cc2)o1)c1ccncc1,-0.49,-0.27,15,3,1.1
NC(=O)c1cc(Cc2ccccc2)sc1NC(=O)c1ccco1,0.8,-0.72,9,45*,0.9
O=C(O)CCC(=O)CCC(=O)c1ccccc1,-0.072,-1.9,-16,30,1.1
C=CCc1c(C)nc2c(C(=O)O)cnn2c1C,0.63,0.53,7,31*,1
Cc1ccc(S(=O)(=O)N2CCC(C(=O)NCc3ccncc3)CC2)cc1,0.96,-0.36,-13,8,1.1
CCCCC(=O)Nc1nc(C)c(-c2csc(Nc3ccccc3OC)n2)s1,-0.15,2.8*,-3,17,0.9
COc1ccc(NC(=O)C2CCN(c3cc(C)nc(-c4ccccc4)n3)CC2)cc1,-5.9*,1.3,-5,15,1.9
CCN(CC(=O)Nc1ccc2c(c1)OC(F)(F)O2)Cc1nc2ccccc2c(=O)[nH]1,-1.6,0.19,-7,9,·
Cc1ccc(-c2nc3ccc(C(=O)O)cc3nc2-c2ccc(C)cc2)cc1,-1.7,0.59,-4,17,1.2
O=C(CCCOc1ccccc1)N1CCN(c2ccccn2)CC1,0.33,2.4,-8,14,1.4
CNC(=O)CSc1nnc(-c2ccco2)n1-c1ccccc1OC,-0.21,-1.1,·,·,0.9
COc1ccccc1N1CCN(C(=O)CCNS(=O)(=O)c2ccc(Br)s2)CC1,-4.7*,-3.9*,10,14,1.2
CC1(C)CC(NC(=O)C23CCC(C)(C(=O)C2)C3(C)C)CC(C)(C)N1 (stereo not given),-0.9,-0.39,-3,5,1
O/N=C/c1cc(Br)ccc1OCc1ccccc1F,-1.6,0.92,·,·,·
O=C(c1cc(-c2ccccc2O)on1)N1CCc2ccccc2C1,0.02,-0.62,-1,56*,1.1
Cc1ccc(OCCn2cc(C(=S)N3CCCC3)c3ccccc32)cc1C,-3.6,0.41,-6,31*,1.2
COc1ccc(O)c(/C=N/NC(=O)CSc2nnc(C)n2-c2ccccc2)c1,1.1,0.028,9,5,1.5
Brc1ccc2ncnc(NCc3ccco3)c2c1,1.1,·,-7,13,0.8
CCN(CC)c1ccc2cc(C=O)c(=O)oc2c1,-9*,-1.4,5,8,0.7
